{"source": "PubChem BioAssay AID1543", "about": "(National Center for Advancing Translational Sciences (NCATS), 2009)", "note": "Inconclusive results are not listed. A call without a number means that no potency is given here. The source made the active and inactive calls. The call rests on the fitted dose curve; in most records, active means well fitted activation curve with a large enough effect; inconclusive means small, poorly fitted or top-dose-only effect, or effect the other way; inactive means flat fitted curve, though single readings scatter."}
{"target": "Pyruvate kinase PKLR (Homo sapiens) (UniProt P30613)", "sequence (P30613 whole entry, looked up)": "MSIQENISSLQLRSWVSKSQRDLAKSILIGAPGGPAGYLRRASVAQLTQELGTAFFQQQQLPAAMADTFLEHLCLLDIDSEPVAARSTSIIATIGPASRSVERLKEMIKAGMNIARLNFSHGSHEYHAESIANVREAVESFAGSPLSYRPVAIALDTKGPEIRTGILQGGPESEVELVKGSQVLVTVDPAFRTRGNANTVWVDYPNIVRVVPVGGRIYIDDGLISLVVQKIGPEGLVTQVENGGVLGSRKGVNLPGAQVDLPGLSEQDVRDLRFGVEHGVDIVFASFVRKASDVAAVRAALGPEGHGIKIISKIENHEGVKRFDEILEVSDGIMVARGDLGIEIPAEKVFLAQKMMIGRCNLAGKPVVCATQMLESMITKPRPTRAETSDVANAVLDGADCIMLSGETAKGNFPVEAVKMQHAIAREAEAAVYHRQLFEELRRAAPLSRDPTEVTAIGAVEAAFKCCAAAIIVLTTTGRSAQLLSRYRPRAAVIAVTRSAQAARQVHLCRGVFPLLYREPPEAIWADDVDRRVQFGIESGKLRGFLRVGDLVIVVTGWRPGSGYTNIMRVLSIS", "experiment": "Secondary assay for Activators of Human Reticulocyte Pyruvate Kinase", "conditions": "purified hPK-R, LDH-coupled NADH fluorescence kinetic; series mostly up to 57.5 µM", "description": "Confirmatory assay NIH Chemical Genomics Center [NCGC] Wael M. Rabeh, Lyudmila Nedyalkova and Hee-Wan Park [Structural Genomics Consortium, 100 College St. Toronto, Ontario, Canada] NCGC Assay Overview: Human pyruvate kinase reticulocyte (hPK-R) enzyme was supplied as a highly purified (>95% pure) preparation from Structural Genomics Consortium in Toronto (Ontario, Canada) and a secondary assay was used to evaluate compounds. This assay couples the formation of pyruvate from hPK-R using lactate dehydrogenase (LDH) and NADH. The depletion of NADH is followed in a fluorescent-based kinetic assay that follows the formation of pyruvate to lactate, as catalyzed LDH. Pyruvate kinase substrates, PEP and ADP, were present in the assay at 0.1 mM and 4 mM respectively. In this kinetic assay initial rates were determined by following the fluorescence of NADH depletion.\nNCGC Assay Protocol Summary: Three uL of substrate mix (final concentration, 50 mM Tris-Cl pH 8.0, 200 mM KCl, 15 mM MgCl2, 0.1 mM PEP, 4.0 mM ADP, and 0.2 mM NADH) was dispensed into black-solid 1536 well plates. 23 nL of compounds were delivered by a pin tool and 1 uL of enzyme mix (final concentrations, 10 nM hPK-R and 1 uM of LDH) was added. Plates were immediately placed in ViewLux (Perkin Elmer) and NADH fluorescence was determined at 30 second exposure intervals for between 3 and 6 minutes. Data were normalized to the uninhibited and EC100 activation using known activators such as fructose-bis-phosphate."}
{"smiles": "Cn1c2cc(C=O)sc2c2cnn(Cc3ccccc3F)c(=O)c21", "Potency": "398 nM (active)"}
{"smiles": "C[C@@H]1CN(S(=O)(=O)c2ccc3c(c2)OCCO3)CCN1S(=O)(=O)c1c(F)cccc1F", "Potency": "inactive"}
{"smiles": "Cn1c2cc(S(C)=O)sc2c2cnn(Cc3ccccc3F)c(=O)c21", "note": "(stereo unspecified)", "Potency": "1120 nM (active)"}
{"smiles": "O=S(=O)(c1ccc(Cl)cc1)N1CCN(S(=O)(=O)c2ccc3c(c2)OCCO3)CC1", "Potency": "inactive"}
{"smiles": "CC(C)c1cc2c(s1)c1cnn(Cc3ccccc3F)c(=O)c1n2C", "Potency": "4470 nM (active)"}
{"smiles": "O=C(c1c(F)cccc1F)N1CCN(S(=O)(=O)c2ccc3c(c2)OCCO3)CC1", "Potency": "inactive"}
{"smiles": "O=S(=O)(c1ccc2c(c1)OCO2)N1CCN(S(=O)(=O)c2c(F)cccc2F)CC1", "Potency": "inactive"}
{"smiles": "C[C@H]1CN(S(=O)(=O)c2ccc3c(c2)OCCO3)CCN1S(=O)(=O)c1c(F)cccc1F", "Potency": "inactive"}
{"smiles": "O=S(=O)(c1ccc2c(c1)OCCO2)N1CCN(S(=O)(=O)c2ccc3c(c2)OCCO3)CC1", "Potency": "inactive"}
{"smiles": "O=S(=O)(c1cccc(F)c1)N1CCN(S(=O)(=O)c2ccc3c(c2)OCCO3)CC1", "Potency": "inactive"}
{"smiles": "Cn1c2ccsc2c2cnn(Cc3ccccc3F)c(=O)c21", "Potency": "14100 nM (active)"}
{"smiles": "CCCCCn1ncc2c3sc(C)cc3n(C)c2c1=O", "Potency": "inactive"}
{"smiles": "C[C@H]1CN(S(=O)(=O)c2c(F)cccc2F)CCN1S(=O)(=O)c1ccc2c(c1)OCCO2", "Potency": "inactive"}
{"smiles": "O=S(=O)(c1c(F)cccc1F)N1CCN(S(=O)(=O)c2c(F)cccc2F)CC1", "Potency": "inactive"}
{"smiles": "COc1ccc(Cn2ncc3c4sc(C)cc4n(C)c3c2=O)cc1", "Potency": "631 nM (active)"}
{"smiles": "CSc1cc2c(s1)c1cnn(Cc3ccccc3F)c(=O)c1n2C", "Potency": "708 nM (active)"}
{"smiles": "Cn1c2cc(C#N)sc2c2cnn(Cc3ccccc3F)c(=O)c21", "Potency": "inactive"}
{"smiles": "CC(=O)c1cc2c(s1)c1cnn(Cc3ccccc3F)c(=O)c1n2C", "Potency": "631 nM (active)"}
{"smiles": "O=S(=O)(c1ccc2ccccc2c1)N1CCN(S(=O)(=O)c2c(F)cccc2F)CC1", "Potency": "inactive"}
{"smiles": "Cc1cc2c(s1)c1cnn(Cc3c(F)c(F)cc(F)c3F)c(=O)c1n2C", "Potency": "inactive"}
{"smiles": "O=C(c1ccc2c(c1)OCCO2)N1CCN(S(=O)(=O)c2c(F)cccc2F)CC1", "Potency": "inactive"}
{"smiles": "O=S(=O)(c1ccc2c(c1)OCCO2)N1CCN(S(=O)(=O)c2c(F)cccc2F)CC1", "Potency": "inactive"}
{"smiles": "O=S(=O)(NC1CCC(NS(=O)(=O)c2c(F)cccc2F)CC1)c1ccc2c(c1)OCCO2", "note": "(stereo unspecified)", "Potency": "inactive"}
{"smiles": "COc1ccc(S(=O)(=O)N2CCN(S(=O)(=O)c3ccc(OC)cc3)CC2)cc1", "Potency": "inactive"}
{"smiles": "O=S(=O)(c1ccc2c(c1)OCCO2)N1CCN(S(=O)(=O)c2c(F)ccc(O)c2F)CC1", "Potency": "inactive"}
{"smiles": "CCc1cc2c(s1)c1cnn(Cc3ccccc3F)c(=O)c1n2C", "Potency": "5620 nM (active)"}
